# Experimental data: PubChem BioAssay (Tox21)
# Where “and” joins values, the source holds several entries; their conditions need not be identical. Equal entries are not always repeated. Inconclusive results are not listed. Where a call stands in place of a potency, no number is given. The source holds several records for some structures; these can differ, active in one and inactive in another. Calls of active or inactive are those of the source. The call rests on the fitted dose curve.
# Assay: Nuclear factor erythroid 2-related factor 2/antioxidant responsive element (Nrf2/ARE) small molecule agonists: luciferase reporter gene qHTS assay in human keratinocytes (AID 1919969); further: nearly all actives have a fitted effect of over 35% in size
# Details: KeratinoSens HaCaT ARE-luciferase, luminescence, 24 h; series mostly up to 92.4 µM
# Excerpt: National Center for Advancing Translational Sciences [NCATS]
# Division of Preclinical Innovation [DPI]
# U.S. Environmental Protection Agency [EPA]
# National Institutes of Environmental Health Sciences [NIEHS]
# National Toxicology Program [NTP]
# U.S. Food and Drug Administration [FDA]
# Oxidative stress has been implicated in the pathogenesis of a variety of diseases ranging from cancer to neurodegeneration. The antioxidant response element (ARE) signaling pathway plays an important role in the amelioration of oxidative stress. The KeratinoSens (Givaudan, Switzerland) is an in vitro test method which quantifies luciferase induction as a measure of activation of Keap1-Nrf2-antioxidationt/electrophile response element (ARE) dependant pathway in HaCaT human keratinocytes stably transfected with a selectable plasmid. The KeratinoSens assay is a cell-based assay with a reporter cell line to detect potential skin sensitizers by their ability to induce the Nrf2/ARE-response. The activation of the report gene under culture conditions can be detected by ONE-Glo Luciferase Assay System (Promega, Madison, WI). This cell line has been used to screen the Tox21 10K compound library to identify agonists that induce oxidative stress. The cytotoxicity of the Tox21 compound library against the KS-ARE cell line was tested in parallel by measuring the cell viability using CellTiter- Fluor assay system (Promega, Madison, WI) in the same wells.
# HaCaT derived cell line KeratinoSens were dispensed at 1,500 cells/5uL/well in 1536-well white wall/solid bottom plates using a Multidrop Combi (ThermoFisher Scientific, Waltham, MA) dispenser. After the assay plates were incubated at 37 C/5% CO2 for 5 h, 23 nL of compounds dissolved in DMSO, positive controls or DMSO only was transferred to the assay plate by a pintool workstation (Kalypsys, San Diego, CA). The plates were incubated at 37 C/5% CO2 for 23 h, followed by addition of 1uL/well of CellTiter-Fluor reagent into the assay plates using a Flying Reagent Dispenser (Aurora Discovery, San Diego, CA) for cell viability readout that measures cytotoxicity. After 1 h incubation at 37 C/5% CO2 the fluorescence intensity was measured using a ViewLux (PerkinElmer, Shelton, CT) plate reader. Then 4uL/well of One-Glo were added using a Flying Reagent Dispenser. After the plates were incubated at room temperature for 30 min, the luminescence intensity in the assay plates was measured using ViewLux plate reader.
# Potency means the concentration at half of the fitted maximal effect.
row,SMILES,Potency
1,BrCc1ccc(Br)cc1,inactive
2,COP(=O)(CCC(=O)NCO)OC,inactive
3,CNC(C)(C)Cc1ccccc1,inactive
4,C=COCCCl,inactive
5,CCOP(=S)(OCC)O/N=C(\C#N)c1ccccc1,inactive
6,C=CC1CC=CCC1 (stereo not given),inactive
7,C1=Cc2cccc3cccc1c23,23.9 µM (active) and inactive
8,O=C(NC(=O)c1c(F)cccc1F)Nc1ccc(Cl)cc1,inactive
9,O=[N+]([O-])c1ccc([As](=O)(O)O)cc1,inactive
10,CC(C)(c1ccc(OCC2CO2)cc1)c1ccc(OCC2CO2)cc1 (stereo not given),27.7 µM (active) and 27.3 µM (active)
11,COC(=O)C(Cl)C(=O)OC,inactive
12,Clc1cccc(Cl)c1Cl,inactive
13,C=C(C#N)CCC#N,inactive
14,C=CCOC(N)=O,inactive
15,CC(Cl)(Cl)C(=O)O,inactive
16,COP(=S)(OC)SCn1nnc2ccccc2c1=O,53.4 µM (active) and 68.6 µM (active)
17,C1CS1,inactive
18,CCCCCCCCCCCC#N,inactive
19,Nc1cc(Cl)cc(C(=O)O)c1Cl,inactive
20,CC(C(=O)c1ccccc1)N(C)C (stereo not given),inactive

row,SMILES,Potency
1,C=CCOC(Cn1ccnc1)c1ccc(Cl)cc1Cl (stereo not given),15.4 µM (active) and 24.3 µM (active) and 8.41 µM (active)
2,Cc1cccc(N=Nc2ccc(N(C)C)cc2)c1,247 nM (active) and 1.72 µM (active)
3,c1ccc2sc(SNC3CCCCC3)nc2c1,53.9 µM (active) and 61.1 µM (active)
4,CCCCN(CCCC)SN(C)C(=O)Oc1cccc2c1OC(C)(C)C2,24.7 µM (active) and 54.5 µM (active)
5,CCCCN(CCCCO)N=O,inactive
6,C[N+](C)(C)C,inactive
7,Clc1ccc(C2(Cn3cncn3)OCCO2)c(Cl)c1,inactive
8,CN1C[C@H](C(=O)N[C@]2(C)O[C@@]3(O)[C@@H]4CCCN4C(=O)[C@H](Cc4ccccc4)N3C2=O)C=C2c3cccc4[nH]cc(c34)C[C@H]21,inactive
9,CS(=O)(=O)Cl,inactive
10,CC(O)CCO (stereo not given),inactive
11,Cc1cccc(C#N)c1,inactive
12,CCN(Cc1ccc(Cl)nc1)/C(=C/[N+](=O)[O-])NC,inactive
13,BrCCc1ccccc1,inactive
14,NN=C(N)N,inactive
15,C=CC(=O)OCCO,inactive
16,O=C(O)c1cc(Oc2ccc(C(F)(F)F)cc2Cl)ccc1[N+](=O)[O-],inactive
17,CCCC[N+]1(C)CCCC1,inactive and 54.8 µM (active)
18,O=S(=O)(c1ccc(Cl)cc1)c1cc(Cl)c(Cl)cc1Cl,48.5 µM (active)
19,CCOP(=S)(OCC)Oc1nc(Cl)c(Cl)cc1Cl,27.4 µM (active) and 61.1 µM (active)
20,CNC,inactive
